Source: PubChem BioAssay AID2796 (The Scripps Research Institute Molecular Screening Center, 2010)
Out of some 320,000 compounds screened, about 8,000 (2.5%) were called active. No stated cut-off is given here; in the data, active means activation above about 47%; inactive means the rest. Many of the other results were omitted from the sample, so actives are more common in it than they were.

molecular target: Aryl hydrocarbon receptor (Homo sapiens) (UniProt P35869); assay: AHR activators, primary screen, cell-based, luminescence, luciferase reporter, human (AID 2796); conditions: AHR-responsive luciferase reporter cells, at 5 µM, hits give high values;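 further: 0% = vehicle wells and 100% = reference agonist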
Sequence (P35869 whole entry, looked up): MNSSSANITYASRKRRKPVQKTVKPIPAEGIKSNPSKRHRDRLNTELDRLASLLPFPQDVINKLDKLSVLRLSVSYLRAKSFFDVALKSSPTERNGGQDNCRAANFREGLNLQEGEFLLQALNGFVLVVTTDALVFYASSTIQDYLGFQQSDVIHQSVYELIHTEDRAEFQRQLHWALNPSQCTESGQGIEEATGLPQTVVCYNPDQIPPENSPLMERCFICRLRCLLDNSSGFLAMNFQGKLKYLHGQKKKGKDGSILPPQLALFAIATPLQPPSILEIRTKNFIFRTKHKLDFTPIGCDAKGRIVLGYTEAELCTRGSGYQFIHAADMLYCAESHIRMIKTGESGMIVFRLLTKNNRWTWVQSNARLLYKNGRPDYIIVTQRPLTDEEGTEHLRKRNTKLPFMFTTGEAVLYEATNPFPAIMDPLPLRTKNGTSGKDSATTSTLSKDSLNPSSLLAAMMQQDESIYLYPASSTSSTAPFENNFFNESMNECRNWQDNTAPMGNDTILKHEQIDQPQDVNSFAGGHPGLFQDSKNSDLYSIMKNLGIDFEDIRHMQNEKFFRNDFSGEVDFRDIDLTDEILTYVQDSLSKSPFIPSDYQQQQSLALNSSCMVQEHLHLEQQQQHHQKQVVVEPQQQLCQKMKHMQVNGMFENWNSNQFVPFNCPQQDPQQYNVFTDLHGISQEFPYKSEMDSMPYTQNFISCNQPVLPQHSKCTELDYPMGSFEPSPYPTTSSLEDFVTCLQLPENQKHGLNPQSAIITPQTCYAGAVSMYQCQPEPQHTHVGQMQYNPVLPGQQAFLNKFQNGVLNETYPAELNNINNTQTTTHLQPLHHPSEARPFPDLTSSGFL

activation, inactive:
Cc1nn(Cc2ccccc2Cl)c(C)c1NC(=O)Cn1nc([N+](=O)[O-])c(Cl)c1C 0.37%
COc1cc(S(=O)(=O)N2CCN=C2c2ccccc2)ccc1Cl 1.21%
Cc1ccc2nc(SCC(=O)NC3CCCC3)[nH]c2c1 42.2%
OC(c1ccc(Cl)cc1)C(CN1CCOCC1)c1ccccc1 (stereo not drawn) 2.39%
Cc1ccc(C)c(S(=O)(=O)N2CCCOC2CNC(=O)C(=O)NC2CCCCC2)c1 (stereo not drawn) 2.26%
C[C@H](CO)N1C[C@H](C)[C@@H](CN(C)S(=O)(=O)c2ccc(F)cc2)Oc2c(NC(=O)Nc3ccccc3)cccc2C1=O 0.64%
CC(C)NC(=O)CSc1ccccc1C(=O)NCc1ccc2c(c1)OCO2 1.44%
COc1ccccc1-c1cnn2c(N3CCOCC3)cc(C)nc12 34.4%
CN1CCC(CN)(N2CCN(c3ccccc3)CC2)CC1 2.54%
C#CCCOC(=O)N1C2=NC(C(=O)OC)=C(C(=O)OC)[C@@H]3N(C)c4ccc(OC)cc4[C@]23C[C@H]1C(=O)OC -1.46%
CN1C(=O)/C(=N/OC(=O)c2ccccc2Br)c2ccccc21 -2.06%
Cc1ccc(C(=O)NNc2ncnc3ccccc23)cc1 19.4%
CCn1c(SCC(=O)NC2CC2)nnc1-c1ccccc1OC 14.6%
Cc1c(CN2CCC(CO)(CCOc3ccccc3)CC2)[nH]c2ccc(Cl)cc12 6.78%
Cc1cc(C(=O)Nc2nnc(C3CC3)s2)c(C)s1 23.6%
COc1ccc(C(=O)Nc2ccccc2C(=O)N/N=C/c2ccc(O)c(OC)c2)cc1 8.36%
CNC(=O)c1c(NC(NC(=O)c2ccco2)C(=O)c2ccc(Cl)cc2)sc2c1CCCC2 (stereo not drawn) 1.8%
CCc1ccc(NC(=O)C(=O)N/N=C(\C)CC(=O)NCCOC)cc1 8.77%
CCSc1nsc(NC(=O)Nc2ccccc2OC)n1 -2.87%
O=C1Nc2ccc(Br)cc2/C1=N/N=C/C1=C(N2CCOCC2)C(=C\c2ccccc2)/CC1 22.3%
CC(C)CNS(=O)(=O)c1ccc(C(=O)Nc2ccc3c(c2)OCO3)cc1 9.22%
Cc1ccc(C(=O)Nc2nc3ccc(Cl)cc3s2)o1 -2.1%
COc1cc(/C=C2/C(=O)ON=C2C)ccc1OCc1ccccc1F 0.62%
CN(C)Cc1c(C#N)c2ccccc2n1C 1.2%
O=C(Cn1nc(Cc2cccnc2)c2ccccc2c1=O)NCC1COc2ccccc2O1 (stereo not drawn) 0.07%
COC(=O)CSc1ccc2nnc(CCNS(=O)(=O)c3ccc(C)cc3)n2n1 0.87%
COc1ccccc1CN1CC(C(=O)NCCc2cn[nH]c2)CCC1=O (stereo not drawn) 2.31%
COc1ccc(CNc2nc(NCc3ccc(OC)cc3)c3ncn(C4CCCC4)c3n2)cc1 5.12%
Cc1ccc(C)c(NC(=O)COC(=O)Cn2c(C)csc2=O)c1 2.35%
O=C(O)CSc1c2c(nc3cc(C(=O)Nc4cccc(C(F)(F)F)c4)ccc13)CCCC2 -2.1%
CO/N=C/c1ccc(N2CCN(C(=O)c3cccc(Cl)c3)CC2)c([N+](=O)[O-])c1 -0.18%
COCC1CCCN(Cc2cn[nH]c2-c2cc3ccccc3o2)C1 (stereo not drawn) 4.44%
COc1ccc(Cl)cc1C(=O)NNC(=S)NC(=O)/C=C/c1ccco1 4.8%
Cc1cc(C)n(CC(O)CN(c2ccccc2)S(=O)(=O)c2ccc3ccccc3c2)n1 (stereo not drawn) 2.73%
CC(=O)NCCC(=O)Nc1nc(-c2ccc3c(c2)OCCO3)cs1 40.4%
CCOC(=O)c1cc2ccccc2n1CC(=O)c1ccccc1 24%
O=C(Cn1cnc2c(OCc3ccccc3)ncnc21)NCCCn1ccnc1 -1.22%
COc1ccc(C(=O)N2CCN(c3ccc(C(C)=O)cc3F)CC2)cc1S(=O)(=O)NC1CC1 2.09%
CC(Sc1nncn1C)C(=O)NCCC1=CCCCC1 (stereo not drawn) -0.01%
CC(C)c1ccccc1OCC(O)CN(CC(O)COc1cccc2ccccc12)C(C)C (stereo not drawn) 5.3%
COC(=O)/C(=C\Nc1ccccc1)NC(=O)c1ccc(Cl)cc1Cl 1.34%
COc1c(O)cc2oc(-c3ccc(O)c(O)c3)cc(=O)c2c1O -2.83%
COc1ccc(CN2CCN(Cc3cn(C)nc3-c3ccccc3)CC2CCO)c(C)c1C (stereo not drawn) 2.04%
COc1ccc(Oc2cn[nH]c2-c2ccc(OC)cc2O)cc1 6.87%
Nc1ccn(C2CC(O)C(CO)O2)c(=O)n1 (stereo not drawn) -4.38%
O=C(NCc1ccco1)c1nc2ncccn2n1 -0.33%
O=C1/C(=C/c2ccc3c(c2)OCO3)Oc2cc(OCC(=O)N3CC(O)C[C@H]3C(=O)O)ccc21 (stereo partly drawn) 0.62%
C=CCC[C@@H](Cc1ccc(F)cc1)C(=O)O[C@H](CNC(=O)[C@H](CC=C)CC(=O)N(CCO)Cc1ccccc1)c1ccccc1 -0.27%
CC(C)C(NC(=O)OCc1ccccc1)C(=O)OCC(=O)N1C(C)CCCC1C (stereo not drawn) 2.02%
O=c1cc(Cn2nnc(-c3ccc(Cl)cc3)n2)nc2sccn12 3.29%
COc1ccc2nc3n(c(=O)c2c1)-c1ccc(Cl)cc1C(=O)NC3Cc1ccccc1 (stereo not drawn) 1.56%
CCCn1nnc2sc3c(c2c1=O)CCC(C)C3 (stereo not drawn) -0.09%
Cc1ccc(/C=C(\C#N)C(=O)Nc2cccc3ncccc23)o1 7%
COc1ccc(-n2c(=S)[nH]c3sc4c(c3c2=O)CCc2ccccc2-4)cc1 8.98%
CCNC(=O)N(CC)C[C@H]1N[C@@](CC)(C(=O)OC)[C@H]2C(=O)N(Cc3ccccc3)C(=O)[C@@H]12 -0.15%
CC(=O)Nc1nc2ccccc2n1Cc1ccc(C)cc1 1.47%
Cc1cc(Br)ccc1NC(=O)CN(C)C(=O)CN1C(=O)NC2(CCCC2)C1=O 1.62%
Cc1cccc(NS(=O)(=O)c2ccc([N+](=O)[O-])cc2)n1 1.34%
CCc1ccccc1NC(=S)N(CCN1CCCCCC1)Cc1ccco1 0.79%
COc1cc(NC(=O)CSc2ccc(-c3cccnc3)nn2)cc(OC)c1 44.9%
CCNC(=O)c1cccc(NC(=O)C2CC(=O)N(CCc3ccccc3)C2)c1 (stereo not drawn) 2.07%
COCCN(C(=O)c1ccccc1F)c1c(N)n(Cc2ccccc2)c(=O)[nH]c1=O 0.27%
COc1cccc(CNC(=O)CCN2C(=S)NC(C)(C)CC2C)c1 (stereo not drawn) 3.02%
CCCNC(=O)C(=O)Nc1cc2c3c(c1)CCC(=O)N3CCC2 28.5%
O=C(CSc1nccc(=O)[nH]1)Nc1ccc(N2CCOCC2)c(Cl)c1 0.92%
COc1ccc(NC(=O)CSc2nnc(C3CC3)n2C)cc1S(=O)(=O)N1CCCCC1 -0.33%
COc1ccc([N+](=O)[O-])cc1-c1nc2ccccc2nc1-c1ccccc1 3.27%
CCOC(=O)C1=C(C)N=C2c3ccccc3C(=O)C2C1c1ccc(Br)cc1 (stereo not drawn) 3.41%
Cn1c(SCC(=O)c2ccc(F)cc2)nnc1-c1ccccn1 -0.55%
C=CCN1C2CCCC1CC(NC(=S)Nc1cccc(OC)c1)C2 (stereo not drawn) -0.24%
Cc1ccc(C(=O)NCC(=O)OCc2nnc(-c3ccccc3)o2)cc1 1.68%
Cc1ccc2c(N)c(C(=O)c3ccccc3)sc2n1 46.1%
CC(C)CCNC(=O)C(C)N(C(=O)Cn1nnc(-c2ccc(F)cc2)n1)C1CCCC1 (stereo not drawn) -2.15%
O=C(NC1CCCC1)C(c1c(F)cccc1Cl)N(C(=O)c1csnn1)C1CC1 (stereo not drawn) 1.3%
Cc1ccc(C(=O)N(CC(=O)NC2CCCC2)c2ccc(F)cc2)s1 2.22%
COc1ccc(N(CC(=O)NCc2ccc(F)cc2)C(=O)CCC(=O)Nc2nccs2)cc1 0.66%
Cc1nc(SCC(=O)NC2CCCCC2C)c(C#N)c(C)c1C (stereo not drawn) -1.86%
Nc1nc(C23CC4CC(CC(C4)C2)C3)cs1 -0.51%

activation, active:
COc1ccc2nc(Nc3nc4cc5c(cc4s3)OCCO5)sc2c1 53.1%
O=C(Nc1cccc(Br)c1)c1ccc2snnc2c1 106%
CCOC(=O)Cc1csc(NC(=O)COc2ccc3c(C)cc(=O)oc3c2)n1 59.9%
c1ccc2[nH]c(-c3nc4ccccc4[nH]3)nc2c1 71.2%
Cc1cccc(N=Nc2c(O)[nH]c3ccc(F)cc23)c1 93%
CC(C)(C)n1nc(Cc2cccc3ccccc23)c(C#N)c1N 51.2%
COc1ccc(C(=O)Nc2ncc3c(n2)-c2ccccc2CC3)cc1 103%
CCn1c(=N)n(CC(=O)c2cccc(OC)c2)c2ccccc21 50.3%
C=CCNc1nc(Nc2ccc(Cl)cc2)nc(OC)n1 52.8%
O=C(Cn1c(NCCO)nc2ccccc21)c1ccc(Cl)cc1Cl 103%
COc1ccc2c(c1)c(C(=O)N/N=C/c1cccs1)c(C)n2C 72.6%
NC(=O)c1cc2ccccc2o/c1=N/NC(=O)c1cccc(F)c1 52.6%
CCCCC(=O)Nc1nc(C)c(-c2csc(Nc3ccc(Cl)cc3)n2)s1 49.2%
CC(=O)c1cc(NC(=O)c2ccccc2)c(=O)oc1/C=C/N(C)C 60.3%
Cc1nc(-c2ccccc2)cn2c1nc1ccccc12 77%
CCCCC(=O)Nc1ccc(C(=O)Nc2cc(C(F)(F)F)ccc2Cl)cc1 140%
Cc1cc(O)c(C(=O)/C=C/c2c(F)c(F)c(F)c(F)c2F)c(=O)o1 99.4%
CN(C)c1nc(NN)nc(Nc2ccc(F)cc2)n1 76.4%
Cc1cc(Nc2ccc(Br)cc2)nc2ccccc12 54.1%
O=C(Nc1ccc(Br)c2cccnc12)c1ccc(Cn2cc([N+](=O)[O-])cn2)o1 52%
